TWEAK-Fn14 inh = TWEAK-Fn14 signaling inhibition | TWEAK-stimulated Fn14 reporter cells, luciferase luminescence, 8 h | inhibition, % at 10 µM | 360,000 compounds, 2% hits | AID 1159606; in the data active = inhibition above about 50%
Peg3 prom inh = Peg3 promoter activity inhibition | HeLa PEG-Prom luciferase reporter, luminescence, overnight | inhibition, % at 20 µM | 360,000 compounds, 1.7% hits;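 active = inhibition of at least 50% at 20 µM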
HIF-2a block = blocks HIF-2a reporter activity | 786-0 RCC cells HIF-2a reporter, luciferase luminescence, overnight | inhibition, % at 18.8 µM | 360,000 compounds, 0.72% hits | AID 624352;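 active = inhibition of the luminescence signal of 40% or more relative to plate controls, in a single-dose primary screen at 18.75 µM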
TROY signal inh = inhibitors of TROY-dependent NF-kB signaling. Q293 LMP1-TROYcd NF-kB luciferase reporter, 4 h. inhibition, % at 10 µM. 360,000 compounds, 0.98% hits. AID 1347056;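 active = compounds whose plate-normalised and pattern-corrected inhibition of the luciferase reporter signal at the single screening dose is 50% or more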
KKLEB tox = reduces viability of KKLEB cystic fibrosis airway cells. KKLEB CF airway cells viability, ATPlite luminescence, overnight; stronger effect = lower value; cells stimulated with P. aeruginosa culture filtrate. activity change (cytotoxicity), % at 5 µM. 360,000 compounds, 0.36% hits;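 active = corrected activity change at or below -50% at 5 µM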
CF NFkB block = inhibitors of cystic fibrosis induced NF-kB | KKLEB NF-kB-GFP reporter, PAF-induced, GFP fluorescence overnight | inhibition, % at 5 µM | 360,000 compounds, 0.86% hits | AID 588850;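 active = at least 50% inhibition at 5 µM, scaled per plate between neutral and stimulator controls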;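 also: PAF is a Pseudomonas aeruginosa culture filtrate used as stimulus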
Hits are given with their value; i = inactive; nt = no result given. Most compounds without a hit are left out; they make up all but 3.9% or so of the library.

SMILES	TWEAK-Fn14 inh	Peg3 prom inh	HIF-2a block	TROY signal inh	KKLEB tox	CF NFkB block
O=C(NCC1CCN(Cc2ccc(Cl)cc2)CC1)C1CCCN(c2ncnc3c2nc2n3CCCCC2)C1 (centres undefined)	i	51.5	i	i	i	i
O=C(Nc1cccc(-c2cnc3ccccc3n2)c1)c1ccccc1	i	i	i	i	i	i
COc1cc(-c2noc(C)c2C#Cc2ccc(N)cc2)cc(OC)c1OC	i	i	i	i	i	52
CC1=CC(C)(C)N2C(=O)C(=O)c3cc(OC(=O)c4ccco4)cc1c32	i	i	i	i	i	64
O=S(=O)(CS(=O)(=O)c1ccccc1)c1ccccc1	i	i	i	i	i	i
CN(Cc1ccc([N+](=O)[O-])cc1)c1ccccc1	i	i	i	i	i	i
Clc1cccc(CN2CCc3c([nH]c4ccccc34)C2)c1	i	60	i	i	i	i
NC1=NN=C(c2ccc3c(c2)OCCO3)CS1	58.5	i	i	i	i	i
COc1ccc(/C=N/NC(=O)c2ccccc2Cl)cc1CSc1nc2ccccc2s1	i	i	i	i	i	i
Cc1ccc(N=c2oc3cc(O)ccc3cc2C(N)=O)cc1	61	i	i	i	i	83
CCOC(=O)/C=C/S(=O)(=O)c1ccc(NC(C)=O)cc1	i	102	i	i	i	90
COc1cc(-c2nc(-c3ccc4c(c3)-c3ccccc3S4(=O)=O)c(-c3ccccc3)[nH]2)cc(OC)c1O	58.6	i	i	i	i	i
CN(C)c1cccc(CNC(=O)c2ccc3nc([C@@H]4O[C@H](CO)[C@H](O)[C@H](O)[C@H]4O)[nH]c3c2)c1	i	i	i	i	i	i
COc1ccc(CC2=C(O)c3ccccc3C(=O)C2=O)cc1	i	i	i	i	i	i
COc1cc(C2NC(=O)NC(C)=C2C(=O)OCc2ccc(C)cc2)cc(OC)c1O (centres undefined)	i	i	i	i	i	i
CCOC(=O)Nc1cc(C(=O)OCC)c(C)nc1C	76	i	i	nt	i	i
CN(C)c1nc(N)nc(CSc2nc3c(c(=O)n(C)c(=O)n3C)n2Cc2ccccc2F)n1	i	i	i	i	i	i
CC(=O)[C@H]1CC[C@H]2[C@@H]3C[C@H](C)C4=CC(=O)CC[C@]4(C)[C@H]3[C@@H](O)C[C@]12C	i	i	i	i	i	57
CC1OC2CC(=O)OC2C2=C1C(=O)c1c(O)cccc1C2=O (centres undefined)	107	103	90	57	-83	91
COC(=O)c1cnc(Nc2nc(C(N)Cc3ccccc3)cs2)nc1C(F)(F)F (centres undefined)	i	52.0	i	i	i	i
O=[N+]([O-])c1cnc2ccccn12	i	i	i	i	i	i
O=C(Nc1cc(-c2ccccc2)nn1C1CCCCC1)c1ccc(Cl)cc1	i	i	i	54	i	i
O=C(O)Cc1csc(-c2ccc(F)cc2)n1	i	i	i	i	i	i
COc1ccc(CNCC(O)(c2ccc(Cl)cc2)c2ccc(Cl)cc2)cc1	i	i	i	i	i	i
CCC(=O)NNC(=O)Cc1c(C)n(C(=O)c2ccc(Cl)cc2)c2ccc(OC)cc12	56	i	i	i	i	i
SMILES	TWEAK-Fn14 inh	Peg3 prom inh	HIF-2a block	TROY signal inh	KKLEB tox	CF NFkB block
FC(F)(F)c1ccccc1-n1c(-c2ccco2)n[nH]c1=S	87.6	i	i	i	i	i
CC(C)n1cnc2cc(NCc3ccco3)ccc21	i	i	i	i	i	i
O=C1/C(=C/c2cccc([N+](=O)[O-])c2)CCc2ccccc21	93	i	i	i	i	i
COc1ccc(N2CCN(C(=O)CSc3nnc4n3C(C)(C)Cc3ccccc3-4)CC2)cc1	i	i	i	i	i	i
C/C(=N\NC1=NCCN1)c1ccc(N)c([N+](=O)[O-])c1	i	i	i	i	i	i
O=C(O)c1ccc(Nc2ncnc3c2cnn3Cc2ccccc2)cc1	i	i	i	i	i	i
CCOc1cc(CNc2ccc3c(c2)OCCO3)cc(Br)c1OCC(N)=O	88	i	i	64	i	i
Cc1ccc(S(=O)(=O)N2CCN(C(=O)C3CCN(c4ncnc5sc(C)c(C)c45)CC3)CC2)c(C)c1	51	i	i	i	i	i
COc1ccccc1NC(=S)NC(C)C(c1cccs1)N1CCOCC1 (centres undefined)	i	i	i	i	i	i
CCS(=O)(=O)c1cc([N+](=O)[O-])c(Sc2ccccc2NC(C)=O)s1	61	i	i	68	i	i
Cc1ccc(C)c(NC(=O)COC(=O)CNC(=O)C2CCCCC2)c1	i	i	i	i	i	i
CCNc1nc(NC(C)CC)nc(Oc2ccc(=O)[nH]n2)n1 (centres undefined)	87	i	i	i	i	i
CC1(C)CC=CC(COC(=O)c2ccccc2C(=O)O)C1 (centres undefined)	96	i	i	i	i	i
Cc1ccc(-c2nc(N3CCN(C)CC3)c3ccccc3n2)cc1	i	i	i	i	i	i
O=C(Nc1ccc(N2CCN(C(=O)c3cccs3)CC2)cc1)c1ccco1	i	i	i	i	i	i
COc1ccc(S(=O)(=O)NC(C)C(=O)Nc2ccc3c(c2)OCCO3)cc1OC (centres undefined)	75.1	i	i	i	i	i
COc1ccc([N+](=O)[O-])cc1NC(=S)NC(NC(=O)C(c1ccccc1)c1ccccc1)C(Cl)(Cl)Cl (centres undefined)	63	50	i	i	i	i
O=C(O)c1cccc(N/N=C/c2cccnc2)c1	i	57.7	i	i	i	i
c1ccn(-c2ncnc3sc4c(c23)CCCC4)c1	i	i	i	i	i	i
Cc1ccc(/C=C2/SC(=S)N(c3ccc(S(=O)(=O)Nc4nccs4)cc3)C2=O)cc1	63.9	i	i	61.2	i	i
C#CCOc1c(Br)cc(/C=C2/C(=O)ON=C2C)cc1OC	i	i	i	i	i	i
COc1ccc(CN(C)C(=O)c2ccccc2OCc2c(C)noc2C)c(OC)c1	i	i	i	i	i	i
CC(C)NC(=O)C1C(c2ccc(C(F)(F)F)cc2)=Nc2ccccc2N1C(=O)c1ccccc1 (centres undefined)	nt	nt	i	nt	nt	nt
Cc1ccc(-c2nnc(SCc3ccc(C#N)cc3)n2Cc2ccco2)cc1	i	i	i	i	i	i
C#CCOCCOCCOCCNc1nc(N2CCN(C(=O)CCCCCCCCCCNC(=O)[C@H](CCCCN)n3cc(C)nn3)CC2)nc(N2CCN(C(=O)CCCCCCCCCCNC(=O)[C@@H]([C@H](C)CC)n3cc(CCCCCN)nn3)CC2)n1	i	94	i	i	i	i
SMILES	TWEAK-Fn14 inh	Peg3 prom inh	HIF-2a block	TROY signal inh	KKLEB tox	CF NFkB block
CCOc1ccc(CC2S/C(=N/c3ccccn3)NC2=O)cc1 (centres undefined)	i	i	i	i	i	i
COc1cccc(CN2CCN(Cc3ccccc3C(F)(F)F)CC2)c1	i	i	i	i	i	i
Cc1ccc(S(=O)(=O)Nc2cc(S(=O)(=O)N3CCCCC3)ccc2N2CCOCC2)cc1	i	i	i	i	i	i
CC(O)(CC(=O)CC(=O)c1ccccc1)c1ccccc1 (centres undefined)	i	52	i	i	i	i
O=C1C(=O)c2cccnc2-c2ncccc21	103.5	101.8	89.6	65.8	-82.9	89.9
O=C(N/N=C/c1cccs1)c1ccc(-n2cccc2)cc1	i	i	i	i	i	i
